High-throughput results from PubChem.
An excerpt weighted towards active compounds, which were near 1.6% of everything screened.
KCNQ2 block = inhibitors of rat KCNQ2 potassium channel; O88943; CHO-K1 KCNQ2, FluxOR thallium flux, 20 min; stronger effect = lower value; B-score at 10 µM; 1.1% of 310,000 active;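 active means fluorescence ratio B-score at most minus 3 library SDs, with starting brightness B-score within 2 library SDs, cut at about -5.5 in these data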
KCNQ2 pot = enhances the rat KCNQ2 potassium channel. CHO-K1 KCNQ2, FluxOR thallium flux fluorescence; stronger effect = higher value. B-score at 10 µM. 0.54% of 310,000 active;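 active means fluorescence ratio B-score at least 3 SD of library B-scores, with initial fluorescence B-score within 3 of them, cut at about 5.3 in these data; same plate scores as AID 2156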;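 further: B-score of peak minus minimum over baseline fluorescence ratio after K+ and Tl+ stimulus; positive B-score means potentiation of KCNQ2 with more thallium influx and brighter signal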
Kir21 confirm = confirmation of mouse Kir2.1 potassium channel inhibitors | shares compounds with KCNQ2 pot | Kir2.1-expressing cells, FluxOR thallium flux fluorescence; stronger effect = lower value | Tl flux remaining, % of negative control (stronger effect = lower value), % at 10 µM | 41% of 2,300 active;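 active means Primary-screen hit whose thallium flux fell at least 3 control SD below untreated wells in both duplicates, with normal baseline fluorescence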
Target sequence (P35561 whole entry, looked up): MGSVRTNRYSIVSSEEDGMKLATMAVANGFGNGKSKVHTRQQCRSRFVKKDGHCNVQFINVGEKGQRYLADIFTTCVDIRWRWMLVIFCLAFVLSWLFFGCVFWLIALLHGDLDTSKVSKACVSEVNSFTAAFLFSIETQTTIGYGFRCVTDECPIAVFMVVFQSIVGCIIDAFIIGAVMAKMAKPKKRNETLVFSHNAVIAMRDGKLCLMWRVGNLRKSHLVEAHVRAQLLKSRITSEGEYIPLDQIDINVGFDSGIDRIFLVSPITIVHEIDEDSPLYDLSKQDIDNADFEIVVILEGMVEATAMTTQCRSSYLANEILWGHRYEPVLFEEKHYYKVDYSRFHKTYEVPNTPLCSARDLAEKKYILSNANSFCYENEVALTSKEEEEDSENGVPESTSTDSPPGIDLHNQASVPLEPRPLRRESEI
HEK293 Tl flux = counter-screen for Kir2.1 inhibitors: effect in parental HEK293 cells; shares compounds with KCNQ2 pot; FluxOR thallium flux fluorescence; 0% = unstimulated blank wells; FluxOR signal as % of negative control (100 = no effect), % at 10 µM; 19% of 2,300 active; AID 2105;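 active means dye signal at least 3 control SD above or below untreated wells in both duplicates, raw fluorescence within 3, either direction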;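 further: percent is based on the flux ratio of peak minus minimum fluorescence over baseline F0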
CHO-K1 ctr = alters thallium flux in parental CHO-K1 cells, KCNQ2 counter-screen. shares compounds with KCNQ2 pot. FluxOR thallium flux fluorescence; zero = vehicle mean+3SD, 100% = vehicle-minus-blank window. activity increase over 3SD of controls, % at 10 µM. 43% of 1,200 active;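 active means signal rise of at least 3 SD above the untreated control mean, in both duplicate wells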;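 further: counter screen of KCNQ2 potentiator hits so any rise reflects channel-independent effects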
KCNQ1 pot spec = human KCNQ1 counter-target activity of KCNQ2 potentiators; shares compounds with KCNQ2 pot; CHO KCNQ1 stable, FluxOR thallium flux fluorescence; beyond 3SD, as % of vehicle-control signal; activation over 3SD threshold, % at 10 µM; 28% of 1,200 active;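 active means fluorescence ratio rise of at least 3 SD of vehicle wells above their mean, in both replicate wells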
KCNQ2 pot conf = rat KCNQ2 channel potentiator confirmation; potentiation, less the hit threshold, % at 10 µM; CHO-KCNQ2 cells, FluxOR thallium flux fluorescence; shares compounds with KCNQ2 pot; 68% of 1,200 active; AID 2287;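 active means fluorescence ratio rising 3 SD or more over the vehicle control mean in both replicates, plus primary screen hit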;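 further: peak minus minimum thallium fluorescence divided by baseline after K/Tl stimulus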
Kir2-1 sel = tests whether KCNQ2 potentiators also affect mouse Kir2.1 | shares compounds with KCNQ2 pot | HEK293 Kir2.1, FluxOR thallium flux fluorescence | activity over 3SD threshold, % at 10 µM | 2% of 1,200 active;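 active means fluorescence ratio rise of at least 3 SD above the vehicle-control mean, seen in both replicates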
KCNQ2 W236L MoA = potentiates the retigabine-insensitive rat KCNQ2 W236L mutant channel | AID 2558 | current increase over 3SD of negative controls (%), stronger effect = higher value, % at 25 µM | CHO KCNQ2-W236L, automated patch clamp current | shares compounds with KCNQ2 pot | 10% of 940 active;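 active means current increase at least 3 SD of the untreated controls above them in both duplicate recordings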
Large screens that a line does not name were inactive (follow-up assays come after a bar, where shown).

O=C(COC(=O)C1(c2ccccc2F)CCCC1)NCc1cccs1	none (no result: KCNQ2 pot) | Kir21 confirm 73% | HEK293 Tl flux inactive
O=C(CN1CCN(C(=O)C2CCCO2)CC1)Nc1ccc(Cl)cc1 (configuration not stated)	none
O=c1c2cc(Cl)ccc2nc(-c2ccccc2)n1O	KCNQ2 pot 6.5 | Kir21 confirm inactive | HEK293 Tl flux 326% | CHO-K1 ctr 5.6 | KCNQ1 pot spec 9.7 | KCNQ2 pot conf 38 | Kir2-1 sel inactive | KCNQ2 W236L MoA inactive
CCOC(=O)C1CCCN(CC(=O)NC2=Nc3ccccc3N=C(C)C2c2ccccc2)C1 (configuration not stated)	none (no result: KCNQ2 pot)
O=C(NCc1cccnc1)C1CC(c2ccccc2Cl)=NO1 (configuration not stated)	none
Cc1cc(=O)[nH]c2ccc(Cl)cc12	none
Cc1ccc(-c2nn(-c3ccccc3)cc2/C=N/O)cc1	KCNQ2 pot 5.4 | Kir21 confirm inactive | HEK293 Tl flux inactive | CHO-K1 ctr inactive | KCNQ1 pot spec inactive | KCNQ2 pot conf 15 | Kir2-1 sel inactive | KCNQ2 W236L MoA inactive
COC(=O)c1cc(S(=O)(=O)N(C)C2CCCCC2)c[nH]1	none (no result: KCNQ2 pot)
Cc1ccc(CNC(=O)CCNC(=O)c2ccco2)cc1	none (no result: KCNQ2 pot)
Cc1ccc(S(=O)(=O)NCCC(=O)N2CCC(Cc3ccccc3)CC2)cc1	KCNQ2 pot 5.32 | Kir21 confirm inactive | HEK293 Tl flux inactive | CHO-K1 ctr 12.9 | KCNQ1 pot spec inactive | KCNQ2 pot conf inactive | Kir2-1 sel inactive | KCNQ2 W236L MoA inactive
O=C(Nc1ccc(COc2ccccc2)cc1)Nc1cccc(C(=O)O)c1	none
O=C(NCc1ccc(F)cc1)Nc1cccc(Cl)c1	KCNQ2 pot 5.84 | Kir21 confirm inactive | HEK293 Tl flux inactive | CHO-K1 ctr 87.3 | KCNQ1 pot spec 54.3 | KCNQ2 pot conf 12.7 | Kir2-1 sel inactive | KCNQ2 W236L MoA inactive
CCOC(=O)c1cccc(NC(=O)c2c(NCc3ccccc3)[nH]c(=O)[nH]c2=O)c1	none (no result: KCNQ2 pot)
CCc1cc(C(=O)N2CCCC(CO)(Cc3ccc(F)cc3)C2)n(C)n1 (configuration not stated)	none
O=C(O)CCCNC(=O)Nc1ccccc1	none
CC(C)(C)[C@H]1C=C(C(=O)O)O[C@@H](OCc2ccc(CO)cc2)C1	none
COc1cccc(-n2c(SCC(N)=O)nc3ccccc3c2=O)c1	none
O=C(c1ccc(S(=O)(=O)Nc2cccc(C(F)(F)F)c2)cc1)N1CCC1	none
CCCCOc1c(Br)cc(/C=N/O)cc1OCC	none (no result: KCNQ2 pot) | Kir21 confirm 74% | HEK293 Tl flux inactive
CC1CCCCC1NC(=O)CCCn1c(=S)[nH]c2ccccc2c1=O (configuration not stated)	none
Cc1cc(C)c2c(=O)cc(C(=O)NCc3ccccc3)oc2c1	none
COc1ccccc1N(CC(=O)NC(C)(C)C)S(=O)(=O)c1cccs1	none (no result: KCNQ2 pot)
CCOc1ccc(-c2ccc(SCC(=O)NC3CCCCC3)nn2)cc1	none
COc1ccc(C(=O)CCN2CCN(c3ccccc3F)CC2)cc1	none (no result: KCNQ2 pot)
O=S(=O)(NCCc1ccccn1)c1ccc(F)c(F)c1	KCNQ2 pot 6.1 | Kir21 confirm inactive | HEK293 Tl flux inactive | CHO-K1 ctr 3.1 | KCNQ1 pot spec inactive | KCNQ2 pot conf inactive | Kir2-1 sel inactive | KCNQ2 W236L MoA inactive
O=C1ON=C(c2ccccc2)/C1=C/c1ccc(O)cc1	none (no result: KCNQ2 pot) | Kir21 confirm inactive | HEK293 Tl flux inactive
CCCOC(=O)C[N+](C)(C)CCOC1CC2CCC1(C)C2(C)C (configuration not stated)	none (no result: KCNQ2 pot)
CCCC(Oc1ccc(Br)cc1)c1nc2c3cc(OC)c(OC)cc3nc(=S)n2[nH]1 (configuration not stated)	none (no result: KCNQ2 pot)
CC(NC(=O)c1ccc(NC2=NC3CS(=O)(=O)CC3S2)cc1)c1ccccc1 (configuration not stated)	none (no result: KCNQ2 pot)
CNC(=O)c1nnsc1S(=O)(=O)c1ccc(Cl)cc1	KCNQ2 block -7.12 | Kir21 confirm inactive | HEK293 Tl flux inactive
Cc1nn(-c2cccc(C(F)(F)F)c2)c(Cl)c1/C=N/Nc1cccc(C(=O)O)c1	KCNQ2 pot 9.87 | Kir21 confirm inactive | HEK293 Tl flux inactive | CHO-K1 ctr inactive | KCNQ1 pot spec 29.9 | KCNQ2 pot conf 98.5 | Kir2-1 sel inactive | KCNQ2 W236L MoA 16.6%
CC(Nc1ncnc2ccccc12)c1ccccc1 (configuration not stated)	none
Cc1ccc(NC(=O)c2cc(C)nc3ccccc23)cc1	none
NNc1nc(-c2ccccc2)nc(-c2ccccc2)c1Br	none (no result: KCNQ2 pot)
CCOC(=O)c1csc(N/N=C2\CCc3ccccc32)n1	none
CC(=O)C1C(c2ccc(Cl)cc2)c2c(noc2C)CC1(C)O (configuration not stated)	none
Cc1cc(C(=O)NCCc2ccc(S(N)(=O)=O)cc2)no1	none
COc1ccc(NC(=O)C(=O)NNC(=O)c2cccs2)c(OC)c1	KCNQ2 pot 8.6 | Kir21 confirm inactive | HEK293 Tl flux 240% | CHO-K1 ctr inactive | KCNQ1 pot spec 19 | KCNQ2 pot conf 6.9 | Kir2-1 sel inactive | KCNQ2 W236L MoA inactive
Cn1c(SC(C(=O)Nc2ccc(F)cc2)c2ccccc2)nc2ccccc21 (configuration not stated)	none
CCN(CC)CCN(C(=O)c1ccc2c(c1)CCCC2)c1nc2ccc(C)cc2s1	none (no result: KCNQ2 pot)
Oc1ccccc1N=Nc1ccccc1O	KCNQ2 pot 7.9 | Kir21 confirm inactive | HEK293 Tl flux inactive | CHO-K1 ctr inactive | KCNQ1 pot spec inactive | KCNQ2 pot conf inactive | Kir2-1 sel inactive
O=C(CCN1C(=O)/C(=C\c2cccc(Br)c2)SC1=S)N1CCOCC1	none
CC(NC(=O)C1CCCC1)c1ccc(Br)cc1 (configuration not stated)	KCNQ2 pot 7.1 | Kir21 confirm inactive | HEK293 Tl flux inactive | CHO-K1 ctr inactive | KCNQ1 pot spec 28 | KCNQ2 pot conf 9.0 | Kir2-1 sel inactive | KCNQ2 W236L MoA inactive
N#Cc1ccccc1NC(=O)CSC1=Nc2ccccc2C2CC=NN12 (configuration not stated)	none (no result: KCNQ2 pot)
CC(C(=O)NCCS(=O)(=O)c1ccc(Br)cc1)S(=O)(=O)c1ccc(Cl)cc1 (configuration not stated)	none (no result: KCNQ2 pot)
COC(=O)CSc1[nH]c2ccc(F)cc2c1[N+](=O)[O-]	KCNQ2 pot 6.4 | Kir21 confirm inactive | HEK293 Tl flux inactive | CHO-K1 ctr inactive | KCNQ1 pot spec inactive | KCNQ2 pot conf 29 | Kir2-1 sel inactive | KCNQ2 W236L MoA 38%
COc1ccc(NC(=O)C(=O)NNC(=O)c2cccs2)cc1	none
